In PubChem BioAssay:
Calls of active or inactive are those of the source.

Key:
[1] = binders of probe aFSTL3 on microarray, primary screen, stem cell growth factor project, biochemical, small-molecule microarray, fluorescence 635/667 (AID 1064); details: higher = more signal;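 further: measures binding of the biotinylated anti-FSTL3 antibody to printed compounds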
[2] = binders from COS7 lysate, DM2A8 probe, primary screen, torsin A project, cell lysate, small-molecule microarray, fluorescence 635/667 (AID 1065); details: higher = more signal, COS7 lysate expressing mutant human TOR1A
[3] = binders of probe aFGF2 on microarray, primary screen, stem cell growth factor project, biochemical, small-molecule microarray, fluorescence 635/667 (AID 1067); details: higher = more signal;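 further: measures binding of biotinylated aFGF2 protein to printed compounds on slides; z-score merges feature fluorescence and signal-to-noise across triplicate slides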
[4] = binders of probe aFGF10 on microarray, primary screen, stem cell growth factor project, biochemical, small-molecule microarray, fluorescence 635/667 (AID 1071); details: higher = more signal;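 further: score merges 667 nm spot intensity and signal to noise from triplicate slides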
[5] = molecular target: Neurogenic locus notch homolog protein 2 (Homo sapiens) (UniProt Q04721); assay: Notch2 binders on small-molecule microarrays, primary screen, biochemical, small-molecule microarray, 635 nm fluorescence, stem cell growth factors (AID 1073); details: Notch2 binding, higher = more signal
[6] = molecular target: Pro-neuregulin-1, membrane-bound isoform (Homo sapiens) (UniProt Q02297); assay: NRG1 binders on small-molecule microarrays, primary screen, psychiatric disease protein project, biochemical, small-molecule microarray, fluorescence 635/667 (AID 1075); details: NRG1 binding, 635 nm fluorescence, higher = more signal;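 further: score combines 667 nm spot fluorescence with signal to noise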
[7] = system: Neuregulin-1 EGF-like domain; assay: binders of neuregulin-1 EGF-like domain, primary screen, biochemical, small-molecule microarray, 635 nm fluorescence (AID 1081); details: small-molecule microarray binding, higher = more signal;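 further: binding of the protein to compounds printed on small-molecule microarray slides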
[8] = FRG1 promoter luciferase signal modulators, primary screen, FRG1 inhibition for FSHD, cell-based, C2C12 myotubes, firefly/Renilla luciferase, luminescence (AID 1084); details: higher = more signal, called active from +8 up or from −8 down
[9] = binders of probe aFST on microarray, primary screen, stem cell growth factor project, biochemical, small-molecule microarray, fluorescence 635/667 (AID 1086); details: higher = more signal;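 further: score merges 667 nm fluorescence with signal-to-noise of each printed compound spot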
[10] = binders of probe aHhip on microarray, primary screen, stem cell growth factor project, biochemical, small-molecule microarray, fluorescence 635/667 (AID 1087); details: higher = more signal;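 further: score merges spot fluorescence at 667nm with spot signal to noise ratio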
[11] = system: PRMT1 (protein arginine N-methyltransferase 1); assay: PRMT1 binders on small-molecule microarrays, primary screen, biochemical, small-molecule microarray, 635 nm fluorescence (AID 1088); details: small-molecule microarray binding, higher = more signal;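 further: binding of Prmt1 protein to compounds spotted on small-molecule microarray slides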
[12] = yeast growth modulation, basal conditions, primary screen, YJM789 clinical isolate, OD600, 24 h (AID 1089);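 further: growth of clinical yeast isolate S. cerevisiae YJM 789 seeded 1000 cells per well; test concentration not given here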; details: S. cerevisiae YJM789 growth, higher = more signal, called active from +8 up or from −8 down
[13] = fission yeast growth modulation, primary screen, strain 972, OD600, 24 h, no modulator (AID 1090);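 further: basal condition with compound alone and no growth modifier present; test concentration not given here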; details: S. pombe 972 growth, higher = more signal, called active from +8 up or from −8 down
[14] = S. cerevisiae growth modulation with rapamycin, primary screen, strain BY4716, OD600, 96 h (AID 1091); details: higher = more signal, called active from +8 up or from −8 down; further: test concentration not given here
[15] = molecular target: Torsin-1A-interacting protein 2 (Homo sapiens) (UniProt Q8NFQ8); assay: LULL1 binders on small-molecule microarray, primary screen, cell lysate, human LULL1 lysate, 635/667 nm fluorescence (AID 1092); details: hLULL1 lysate binding, 635 nm fluorescence, higher = more signal;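 further: probe is lysate of COS7 cells overexpressing human LULL1; score merges per-feature 667 nm fluorescence with signal-to-noise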
[16] = E. coli growth modulation, two-sided OD650, primary screen, E. coli filamentation project, strain DRC41, 24 h (AID 1093); details: OD650, 24 h, higher = more signal, called active from +8 up or from −8 down;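 further: MC1000 strain lacking acrAB efflux and sulA so SOS filamentation is blocked; test concentration not given here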
[17] = small-molecule microarray binders of probe aLefty2, primary screen, biochemical, biotinylated probe, 635/667 nm fluorescence (AID 1094); details: higher = more signal;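 further: score merges spot fluorescence near 667 nm with spot signal-to-noise ratio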
[18] = system: Noggin (protein binding on small-molecule microarray); assay: Noggin binders on small-molecule microarray, primary screen, biochemical, 635/667 nm fluorescence (AID 1095); details: 635 nm fluorescence, higher = more signal;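 further: score merges 667 nm feature fluorescence with signal to noise over triplicate slides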
[19] = molecular target: Neurogenic locus notch homolog protein 3 (Homo sapiens) (UniProt Q9UM47); assay: NOTCH3 binders on small-molecule microarray, primary screen, biochemical, 635/667 nm fluorescence (AID 1096); details: NOTCH3 binding, 635 nm fluorescence, higher = more signal
[20] = small-molecule microarray binders of probe aEGFR, primary screen, biochemical, biotinylated probe, 635/667 nm fluorescence (AID 1097); details: higher = more signal;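 further: probe is a biotinylated anti-EGFR antibody binding compounds printed on slides; score combines fluorescence near 667 nm and signal to noise of each spot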

Chain of Pro-neuregulin-1, membrane-bound isoform (Homo sapiens) (Q02297 whole entry, looked up, the tested form may be a part, canonical isoform): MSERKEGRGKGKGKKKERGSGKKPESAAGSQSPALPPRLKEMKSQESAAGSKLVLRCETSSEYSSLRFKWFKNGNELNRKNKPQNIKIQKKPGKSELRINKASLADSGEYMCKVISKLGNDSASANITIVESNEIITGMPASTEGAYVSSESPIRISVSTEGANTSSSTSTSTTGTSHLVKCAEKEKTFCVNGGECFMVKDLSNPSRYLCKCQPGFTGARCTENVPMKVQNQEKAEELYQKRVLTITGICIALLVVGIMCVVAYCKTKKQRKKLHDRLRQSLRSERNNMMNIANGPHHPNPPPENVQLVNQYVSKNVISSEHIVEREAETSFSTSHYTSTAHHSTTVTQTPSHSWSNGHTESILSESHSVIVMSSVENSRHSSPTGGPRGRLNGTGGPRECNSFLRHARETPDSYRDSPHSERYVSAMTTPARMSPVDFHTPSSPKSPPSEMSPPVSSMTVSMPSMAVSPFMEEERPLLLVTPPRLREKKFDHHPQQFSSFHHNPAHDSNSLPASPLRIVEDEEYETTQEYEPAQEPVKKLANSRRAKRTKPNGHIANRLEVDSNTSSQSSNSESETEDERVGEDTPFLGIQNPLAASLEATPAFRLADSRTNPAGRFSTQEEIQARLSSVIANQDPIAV
Chain of Neurogenic locus notch homolog protein 2 (Homo sapiens) (Q04721 whole entry, looked up, canonical isoform): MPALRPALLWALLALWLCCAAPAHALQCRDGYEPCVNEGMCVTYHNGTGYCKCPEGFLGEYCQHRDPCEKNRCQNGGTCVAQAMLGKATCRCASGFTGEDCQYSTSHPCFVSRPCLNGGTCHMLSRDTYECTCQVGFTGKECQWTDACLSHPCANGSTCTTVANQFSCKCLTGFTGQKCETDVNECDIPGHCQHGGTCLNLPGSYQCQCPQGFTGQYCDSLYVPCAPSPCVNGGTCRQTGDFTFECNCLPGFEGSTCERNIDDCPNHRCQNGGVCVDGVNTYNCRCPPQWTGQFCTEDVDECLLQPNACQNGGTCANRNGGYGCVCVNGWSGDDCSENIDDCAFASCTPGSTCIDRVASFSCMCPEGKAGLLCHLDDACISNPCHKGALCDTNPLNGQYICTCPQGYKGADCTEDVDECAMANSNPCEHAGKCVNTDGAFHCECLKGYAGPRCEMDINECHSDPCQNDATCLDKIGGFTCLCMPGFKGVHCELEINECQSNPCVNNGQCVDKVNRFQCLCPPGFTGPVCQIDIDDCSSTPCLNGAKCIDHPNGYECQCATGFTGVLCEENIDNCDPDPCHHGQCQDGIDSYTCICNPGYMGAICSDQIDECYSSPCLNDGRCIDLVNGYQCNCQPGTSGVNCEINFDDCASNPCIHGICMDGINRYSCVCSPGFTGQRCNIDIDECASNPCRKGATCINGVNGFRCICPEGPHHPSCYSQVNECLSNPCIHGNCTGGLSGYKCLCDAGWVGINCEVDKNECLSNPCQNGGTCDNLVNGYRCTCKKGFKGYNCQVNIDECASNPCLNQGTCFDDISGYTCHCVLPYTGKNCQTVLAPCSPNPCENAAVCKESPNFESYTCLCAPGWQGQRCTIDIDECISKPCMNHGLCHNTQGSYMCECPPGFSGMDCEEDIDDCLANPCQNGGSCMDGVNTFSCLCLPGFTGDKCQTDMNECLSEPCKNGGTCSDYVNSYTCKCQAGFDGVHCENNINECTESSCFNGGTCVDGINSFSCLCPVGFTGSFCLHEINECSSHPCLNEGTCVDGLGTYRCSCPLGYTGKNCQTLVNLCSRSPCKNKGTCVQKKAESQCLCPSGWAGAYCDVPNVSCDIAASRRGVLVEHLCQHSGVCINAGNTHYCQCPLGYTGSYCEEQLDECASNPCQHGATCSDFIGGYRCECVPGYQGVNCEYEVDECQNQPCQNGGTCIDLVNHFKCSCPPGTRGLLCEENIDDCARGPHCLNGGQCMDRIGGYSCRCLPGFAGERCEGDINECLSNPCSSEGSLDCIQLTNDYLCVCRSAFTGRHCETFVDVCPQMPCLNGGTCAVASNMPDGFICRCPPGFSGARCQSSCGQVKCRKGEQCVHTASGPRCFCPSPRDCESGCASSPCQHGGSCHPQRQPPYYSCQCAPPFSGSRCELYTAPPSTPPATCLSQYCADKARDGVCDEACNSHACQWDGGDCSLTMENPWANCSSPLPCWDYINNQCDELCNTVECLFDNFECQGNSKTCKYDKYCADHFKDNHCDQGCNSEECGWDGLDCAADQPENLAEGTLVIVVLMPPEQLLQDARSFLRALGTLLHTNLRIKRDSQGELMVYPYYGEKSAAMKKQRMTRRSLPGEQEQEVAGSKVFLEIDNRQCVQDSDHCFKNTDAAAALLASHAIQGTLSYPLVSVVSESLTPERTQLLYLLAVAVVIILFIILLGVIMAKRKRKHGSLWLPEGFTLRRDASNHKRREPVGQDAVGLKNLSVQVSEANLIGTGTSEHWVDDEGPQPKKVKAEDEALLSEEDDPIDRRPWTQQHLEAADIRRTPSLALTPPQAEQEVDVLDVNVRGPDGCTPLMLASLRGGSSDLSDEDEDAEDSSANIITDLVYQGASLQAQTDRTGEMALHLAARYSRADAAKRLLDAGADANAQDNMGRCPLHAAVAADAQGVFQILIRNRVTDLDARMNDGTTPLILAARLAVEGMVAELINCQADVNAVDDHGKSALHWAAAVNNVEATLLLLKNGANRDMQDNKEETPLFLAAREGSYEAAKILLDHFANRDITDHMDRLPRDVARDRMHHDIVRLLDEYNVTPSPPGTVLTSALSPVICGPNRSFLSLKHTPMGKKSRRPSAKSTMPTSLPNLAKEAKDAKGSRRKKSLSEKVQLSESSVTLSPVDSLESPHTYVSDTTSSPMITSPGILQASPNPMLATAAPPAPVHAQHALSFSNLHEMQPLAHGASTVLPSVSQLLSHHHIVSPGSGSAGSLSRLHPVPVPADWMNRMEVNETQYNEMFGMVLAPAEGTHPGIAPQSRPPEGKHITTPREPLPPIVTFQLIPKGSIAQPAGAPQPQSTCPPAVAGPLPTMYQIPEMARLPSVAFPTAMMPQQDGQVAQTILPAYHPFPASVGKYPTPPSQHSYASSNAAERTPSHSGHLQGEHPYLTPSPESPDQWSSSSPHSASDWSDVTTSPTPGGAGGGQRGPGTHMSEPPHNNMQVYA
Chain of Torsin-1A-interacting protein 2 (Homo sapiens) (Q8NFQ8 whole entry, looked up): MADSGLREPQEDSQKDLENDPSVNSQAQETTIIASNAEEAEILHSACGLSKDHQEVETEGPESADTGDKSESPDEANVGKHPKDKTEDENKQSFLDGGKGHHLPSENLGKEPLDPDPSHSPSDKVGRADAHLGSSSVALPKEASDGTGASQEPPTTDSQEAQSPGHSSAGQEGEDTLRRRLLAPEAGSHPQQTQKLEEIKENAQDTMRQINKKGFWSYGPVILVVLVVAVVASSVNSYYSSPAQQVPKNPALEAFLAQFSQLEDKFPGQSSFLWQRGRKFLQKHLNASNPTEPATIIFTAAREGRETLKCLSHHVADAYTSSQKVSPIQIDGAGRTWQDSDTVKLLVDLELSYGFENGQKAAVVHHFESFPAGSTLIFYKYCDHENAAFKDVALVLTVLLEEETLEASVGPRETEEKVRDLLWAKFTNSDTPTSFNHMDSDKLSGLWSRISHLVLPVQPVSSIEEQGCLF

## Cc1ccc(S[C@]2(C(=O)NCCN3CCOCC3)CC(=O)N(C3CCCCC3)[C@@H]2c2ccc(CO)cc2I)cc1
[1]
  composite z-score: -1.01
[2]
  composite z-score: 0.866
[3]
  composite z-score: -0.0687
[4]
  composite z-score: 0.841
[5]
  composite z-score: 0.955
[6]
  composite z-score: 1.61
[7]
  composite z-score: 1.22
[8]
  z-score: -2.05 (inactive)
[9]
  composite z-score: 0.259
[10]
  composite z-score: -0.279
[11]
  composite z-score: 1.53
[12]
  z-score: -0.376 (inactive)
[13]
  z-score: 0.174 (inactive)
[14]
  z-score: 1.28 (inactive)
[15]
  composite z-score: 3.23
[16]
  z-score: -0.385 (inactive)
[17]
  composite z-score: -0.0512
[18]
  composite z-score: 0.824
[19]
  composite z-score: 1.07
[20]
  composite z-score: -0.313

## COCC(=C=CC[C@@H](O)c1ccc(OCCO)cc1)C[C@@H](O)COCc1ccccc1
[1]
  composite z-score: 0.158
[2]
  composite z-score: -0.187
[3]
  composite z-score: -0.015
[4]
  composite z-score: 0.734
[5]
  composite z-score: 0.726
[6]
  composite z-score: 1.11
[7]
  composite z-score: 1.07
[8]
  z-score: -1.1 (inactive)
[9]
  composite z-score: 0.543
[10]
  composite z-score: 0.111
[11]
  composite z-score: 1.55
[12]
  z-score: -1.31 (inactive)
[13]
  z-score: -0.979 (inactive)
[14]
  z-score: -0.474 (inactive)
[15]
  composite z-score: 3.16
[16]
  z-score: 1.55 (inactive)
[17]
  composite z-score: 0.0282
[18]
  composite z-score: 1.43
[19]
  composite z-score: 0.964
[20]
  composite z-score: 0.049

## C=CCC(OC(C)=O)[C@@H]1[C@@H](N(Cc2ccc(-c3cccc(C(F)(F)F)c3)o2)C(=O)Cc2ccc(F)cc2)c2cc(OCCCO)ccc2N1C(=O)c1ccc2ccccc2n1 (stereo not given in full)
[1]
  composite z-score: -0.019
[2]
  composite z-score: 0.193
[3]
  composite z-score: -0.106
[4]
  composite z-score: -0.321
[5]
  composite z-score: -0.848
[6]
  composite z-score: -0.114
[7]
  composite z-score: -0.533
[8]
  z-score: 0.01 (inactive)
[9]
  composite z-score: 0.0974
[10]
  composite z-score: 0.235
[11]
  composite z-score: -1.08
[12]
  z-score: -0.203 (inactive)
[13]
  z-score: 0.15 (inactive)
[14]
  z-score: -0.522 (inactive)
[15]
  composite z-score: -0.452
[16]
  z-score: -1.08 (inactive)
[17]
  composite z-score: -0.0415
[18]
  composite z-score: -0.436
[19]
  composite z-score: -0.768
[20]
  composite z-score: -0.157

## COC(=O)[C@@]1(Cc2ccc(F)cc2)[C@H]2c3cc(C(=O)N(C)C)n(CCO)c3C[C@H]2CN1C(=O)c1ccccc1
[1]
  composite z-score: 0.135
[2]
  composite z-score: -0.311
[3]
  composite z-score: 0.169
[4]
  composite z-score: 0.429
[5]
  composite z-score: 1.5
[6]
  composite z-score: 2.16
[7]
  composite z-score: 1.06
[8]
  z-score: -1.11 (inactive)
[9]
  composite z-score: 0.433
[10]
  composite z-score: 0.218
[11]
  composite z-score: 0.0788
[12]
  z-score: -1.48 (inactive)
[13]
  z-score: 0.766 (inactive)
[14]
  z-score: -0.618 (inactive)
[15]
  composite z-score: 2.89
[16]
  z-score: -0.28 (inactive)
[17]
  composite z-score: 0.0423
[18]
  composite z-score: -0.515
[19]
  composite z-score: -0.562
[20]
  composite z-score: -0.0271

## NC(=O)N1C(=O)C2C(C1=O)C1C=C(CCCO)C2C(c2ccc(CN3CCCC3)cc2)N1Cc1cccc(OC(F)(F)F)c1 (stereo not given)
[1]
  composite z-score: -0.0367
[2]
  composite z-score: 0.145
[3]
  composite z-score: 0.028
[4]
  composite z-score: 0.173
[5]
  composite z-score: 0.185
[6]
  composite z-score: -0.299
[7]
  composite z-score: 1.03
[8]
  z-score: -0.0987 (inactive)
[9]
  composite z-score: 0.0635
[10]
  composite z-score: -0.0296
[11]
  composite z-score: 1.33
[12]
  z-score: -1.11 (inactive)
[13]
  z-score: -2.67 (inactive)
[14]
  z-score: -2.1 (inactive)
[15]
  composite z-score: 1.28
[16]
  z-score: 0.489 (inactive)
[17]
  composite z-score: 0.0472
[18]
  composite z-score: 0.623
[19]
  composite z-score: 0.0057
[20]
  composite z-score: -0.0286

## CC(C)(C)N1CC=CC23O[C@@H]4/C=C\CCCOC(=O)C4[C@H]2C(=O)N(CCCCCCO)[C@@H]3C1=O (stereo not given in full)
[1]
  composite z-score: 0.509
[2]
  composite z-score: -0.342
[3]
  composite z-score: -0.208
[4]
  composite z-score: -0.056
[5]
  composite z-score: -1.12
[6]
  composite z-score: 1.1
[7]
  composite z-score: 0.781
[8]
  z-score: -1.09 (inactive)
[9]
  composite z-score: -0.392
[10]
  composite z-score: -0.0618
[11]
  composite z-score: -0.0574
[12]
  z-score: -3.01 (inactive)
[13]
  z-score: -0.927 (inactive)
[14]
  z-score: -0.624 (inactive)
[15]
  composite z-score: 1.24
[16]
  z-score: 1.42 (inactive)
[17]
  composite z-score: -0.302
[18]
  composite z-score: -1.19
[19]
  composite z-score: -0.052
[20]
  composite z-score: 0.252

## CCCC[C@@H]1C[C@H]1[C@@H](NC(=O)c1ccc(C(F)(F)F)cc1)c1ccc(C(=O)OC)cc1
[1]
  composite z-score: 1.54
[2]
  composite z-score: 2.4
[3]
  composite z-score: 0.589
[4]
  composite z-score: 0.769
[5]
  composite z-score: 0.587
[6]
  composite z-score: 0.311
[7]
  composite z-score: 0.0521
[8]
  z-score: -2.69 (inactive)
[9]
  composite z-score: 0.568
[10]
  composite z-score: 2.46
[11]
  composite z-score: 0.715
[12]
  z-score: 0.119 (inactive)
[13]
  z-score: -3.29 (inactive)
[14]
  z-score: -0.898 (inactive)
[15]
  composite z-score: 0.888
[16]
  z-score: 0.255 (inactive)
[17]
  composite z-score: 0.293
[18]
  composite z-score: 0.747
[19]
  composite z-score: 0.812
[20]
  composite z-score: 0.695

## COCCOC(=O)N1C(=O)[C@@]2(c3cc(C#CCCO)ccc31)[C@H](C(=O)N1CCc3cc(OC)c(OC)cc3C1)[C@H]1C(=O)O[C@H](c3ccccc3)[C@H](c3ccccc3)N1[C@@H]2c1ccccc1OCCO
[1]
  composite z-score: -0.327
[2]
  composite z-score: 0.255
[3]
  composite z-score: -0.0336
[4]
  composite z-score: 1
[5]
  composite z-score: 1.47
[6]
  composite z-score: 0.317
[7]
  composite z-score: 1.19
[8]
  z-score: -0.742 (inactive)
[9]
  composite z-score: 0.0205
[10]
  composite z-score: -0.111
[11]
  composite z-score: 1.55
[12]
  z-score: 2.65 (inactive)
[13]
  z-score: 1.65 (inactive)
[14]
  z-score: 3.88 (inactive)
[15]
  composite z-score: 2.81
[16]
  z-score: 0.156 (inactive)
[17]
  composite z-score: -0.0159
[18]
  composite z-score: 1.81
[19]
  composite z-score: 1.1
[20]
  composite z-score: -0.0564

## COCCOC(=O)N1C(=O)[C@@]2(c3ccccc31)[C@H](C(N)=O)[C@H]1C(=O)O[C@H](c3ccccc3)[C@H](c3ccccc3)N1[C@@H]2c1ccc(OCCO)cc1
[1]
  composite z-score: -0.4
[2]
  composite z-score: 1.06
[3]
  composite z-score: 0.0445
[4]
  composite z-score: 0.257
[5]
  composite z-score: 0.995
[6]
  composite z-score: 1.59
[7]
  composite z-score: 1.21
[8]
  z-score: 0.341 (inactive)
[9]
  composite z-score: 0.239
[10]
  composite z-score: 0.0854
[11]
  composite z-score: 1.54
[12]
  z-score: 2.25 (inactive)
[13]
  z-score: 0.601 (inactive)
[14]
  z-score: 4.25 (inactive)
[15]
  composite z-score: 2.58
[16]
  z-score: 0.935 (inactive)
[17]
  composite z-score: -0.0862
[18]
  composite z-score: 1.61
[19]
  composite z-score: 1.14
[20]
  composite z-score: -0.132
